Where “and” joins values, the source holds several entries; their conditions need not be identical. Identical values can stand only once. Inconclusive results are not listed. Calls of active or inactive are those of the source. Unless noted, the call rests on the fitted dose curve; in most records, active means well fitted curve in the direction sought with a large enough effect in the repeat runs; inconclusive means weak or mixed curves; inactive means no such curve, though single readings can be large; an effect the other way counts as inactive or inconclusive.

Experiment [1] has as its target Luciferin 4-monooxygenase (Photinus pyralis) (UniProt P08659). Put plainly: qHTS assay to identify small molecule inhibitors of firefly luciferase (AID 1224835). Further: nearly all actives have a fitted effect of over 25% in size. An outline of the steps: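 Biochemical qHTS: compounds run as interplate titrations against purified firefly enzyme, with D-luciferin and ATP each at its KM concentration. Light output recorded by CCD imaging.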

The nature of experiment [2]: qHTS assay to identify small molecule agonists of the constitutive androstane receptor (CAR) signaling pathway - cell viability counter screen (AID 1224836). Further: nearly all actives have a fitted effect of over 45% in size. An outline of the steps:
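Multiplexed viability check: HepG2-CYP2B6-hCAR cells, 15-point compound dosing, 0.75 uM PK11195 final, 23 h at 37 C, CellTiter-Fluor fluorescence.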

Experiment [3] in a line: qHTS assay to identify small molecule antagonists of the constitutive androstane receptor (CAR) signaling pathway - cell viability counter screen (AID 1224837). Further: nearly all actives have a fitted effect of over 45% in size. An outline of the steps:
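In quantitative HTS format, compounds at 15 concentrations were applied to HepG2 cells double-transfected with hCAR and CYP2B6-2.2kb under 50 nM CITCO stimulation; live-cell protease activity was read after 23 hr via CellTiter-Fluor.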
On the technique in general: In qHTS, concentration-response curves come from the screen itself.

Experiment [4] concerns the target Nuclear receptor subfamily 1 group I member 3 (Homo sapiens) (UniProt Q14994). Put plainly: qHTS assay to identify small molecule antagonists of the constitutive androstane receptor (CAR) signaling pathway (AID 1224838). Further: nearly all actives have a fitted effect of over 40% in size. An outline of the steps: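 CITCO-stimulated (50 nM final) HepG2 cells stably transfected with hCAR and CYP2B6-2.2kb luciferase were exposed to compounds at 15 concentrations for 24 h at 37 C/5% CO2. A luciferase reagent was added and luminescence recorded after 30 min.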

The target is the same in experiment [5]. Description: qHTS assay to identify small molecule agonists of the constitutive androstane receptor (CAR) signaling pathway (AID 1224839). Further: nearly all actives have a fitted effect of over 15% in size. An outline of the steps: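 Using human hepatoma HepG2 cells engineered with hCAR and a CYP2B6-2.2kb reporter, 15-concentration compound series were incubated 24 h alongside PK11195 at 0.75 uM final, with luminescence quantified afterwards.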

Experiment [6] is described as follows: qHTS assay to identify small molecule antagonists of the estrogen related receptor (ERR) signaling pathway from Tox21 library - cell viability counter screen (AID 1224834). Further: nearly all actives have a fitted effect of over 30% in size. An outline of the steps:
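In this quantitative HTS format, ERR cells receive compounds in DMSO and are incubated for 17.5 h at 37 C. Live-cell protease activity is then detected with CellTiter-Fluor.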

Experiment [7] is described as follows: qHTS assay to identify small molecule antagonists of the estrogen related receptor signaling pathway with the pleiotropic PPARgamma coactivator (PGC) from Tox21 10K library - cell viability counter screen (AID 1224840; active means well fitted cell-killing curve with a large enough effect in the repeat runs, not every such curve was filed as active; further: nearly all actives have a fitted effect of over 40% in size). An outline of the steps:
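Viability counter screen, PGC/ERR cells: 17.5 h compound exposure at 37 C, CellTiter-Fluor fluorescence endpoint.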

A short description of experiment [8]: qHTS assay to identify small molecule antagonists of the estrogen related receptor signaling pathway with the pleiotropic PPARgamma coactivator (PGC) from Tox21 10K library (AID 1224841; call rule not given here; further: actives are mostly falling curves and most rising ones were filed inactive; nearly all actives have a fitted effect of over 50% in size). An outline of the steps:
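In the PGC/ERR line, DMSO solutions of test chemicals are pin-delivered to 2,000 cells/well six hours after dispensing. Following eighteen hours' incubation, One-Glo reagent is added and luminescence recorded.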

Experiment [9] can be described thus: qHTS assay to identify small molecule agonists of the estrogen related receptor signaling pathway with the pleiotropic PPARgamma coactivator (PGC) from Tox21 10K library (AID 1224842). Further: nearly all actives have a fitted effect of over 15% in size. An outline of the steps:
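PGC/ERR reporter cell line, 2,000 cells per well, incubated 6 h at 37 C before 23 nL compound in DMSO was added. After 18 h at 37 C, One-Glo luminescence read following 30 min at room temperature.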

For experiment [10], the target named is Thyrotropin receptor (Homo sapiens) (UniProt P16473). Description: qHTS assay to identify small molecule agonists of the thyroid stimulating hormone receptor (TSHR) signaling pathway (AID 1224843; calls by dose curve; further: nearly all actives have a fitted effect of over 45% in size). An outline of the steps:
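HEK293/TSHR, 800 cells/well; cpd 30 min RT; add cAMP-d2 + anti-cAMP-cryptate, 1 h RT; fluorescence read on plate reader. 15-pt titration, n=3.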
Potency means the concentration at half of the fitted maximal effect.

Sequence of Nuclear receptor subfamily 1 group I member 3 (Homo sapiens) (Q14994 whole entry, looked up): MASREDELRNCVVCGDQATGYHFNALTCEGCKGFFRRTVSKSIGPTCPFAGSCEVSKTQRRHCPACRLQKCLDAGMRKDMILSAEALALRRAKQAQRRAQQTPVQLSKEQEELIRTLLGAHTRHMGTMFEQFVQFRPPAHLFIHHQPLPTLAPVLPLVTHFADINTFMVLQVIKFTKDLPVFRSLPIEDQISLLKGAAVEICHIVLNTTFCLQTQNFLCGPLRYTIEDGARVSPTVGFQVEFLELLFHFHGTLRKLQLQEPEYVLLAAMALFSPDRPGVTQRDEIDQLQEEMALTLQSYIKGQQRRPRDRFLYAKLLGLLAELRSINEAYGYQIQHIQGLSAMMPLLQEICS
Sequence of Thyrotropin receptor (Homo sapiens) (P16473 whole entry, looked up): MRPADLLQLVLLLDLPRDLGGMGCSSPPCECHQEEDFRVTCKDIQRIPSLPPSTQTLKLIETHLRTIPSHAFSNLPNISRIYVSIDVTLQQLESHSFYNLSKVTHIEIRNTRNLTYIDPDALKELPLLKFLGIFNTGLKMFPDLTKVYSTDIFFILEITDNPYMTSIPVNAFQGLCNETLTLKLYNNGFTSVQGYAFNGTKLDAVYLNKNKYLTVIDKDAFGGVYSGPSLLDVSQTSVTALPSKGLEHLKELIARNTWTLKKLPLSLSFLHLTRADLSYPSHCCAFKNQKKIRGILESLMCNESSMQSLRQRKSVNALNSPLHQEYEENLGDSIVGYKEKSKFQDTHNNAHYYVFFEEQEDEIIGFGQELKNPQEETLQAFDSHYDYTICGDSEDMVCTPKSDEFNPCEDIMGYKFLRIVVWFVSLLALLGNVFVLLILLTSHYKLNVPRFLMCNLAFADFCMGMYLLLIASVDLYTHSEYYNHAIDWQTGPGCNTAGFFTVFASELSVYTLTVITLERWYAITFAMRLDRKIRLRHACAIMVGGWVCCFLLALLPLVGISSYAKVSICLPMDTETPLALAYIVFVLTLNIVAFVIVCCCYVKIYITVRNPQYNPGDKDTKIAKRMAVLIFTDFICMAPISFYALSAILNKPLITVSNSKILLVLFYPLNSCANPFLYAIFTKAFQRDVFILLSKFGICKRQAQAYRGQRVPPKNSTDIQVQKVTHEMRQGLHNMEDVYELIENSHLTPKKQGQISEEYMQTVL
Sequence of Luciferin 4-monooxygenase (Photinus pyralis) (P08659 whole entry, looked up): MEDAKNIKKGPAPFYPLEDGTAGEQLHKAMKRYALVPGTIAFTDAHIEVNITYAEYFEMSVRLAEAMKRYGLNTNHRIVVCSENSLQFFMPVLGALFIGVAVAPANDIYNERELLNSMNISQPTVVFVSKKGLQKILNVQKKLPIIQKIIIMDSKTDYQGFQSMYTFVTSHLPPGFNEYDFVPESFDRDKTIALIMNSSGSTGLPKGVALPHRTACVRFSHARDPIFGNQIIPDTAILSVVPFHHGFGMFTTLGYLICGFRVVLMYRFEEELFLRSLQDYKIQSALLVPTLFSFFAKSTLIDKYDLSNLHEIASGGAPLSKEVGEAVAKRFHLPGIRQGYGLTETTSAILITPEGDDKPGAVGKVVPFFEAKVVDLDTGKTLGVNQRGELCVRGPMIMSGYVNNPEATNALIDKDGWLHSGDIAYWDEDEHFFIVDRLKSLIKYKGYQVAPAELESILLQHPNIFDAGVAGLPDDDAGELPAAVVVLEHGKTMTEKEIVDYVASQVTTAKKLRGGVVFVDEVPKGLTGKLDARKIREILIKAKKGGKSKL

Take `O=C(Oc1ccccc1)c1ccccc1C(=O)Oc1ccccc1`: the Potency entry in experiment [1], in [2], in experiment [3], in experiment [4] and in [5] was “inactive” each time.

Turning to `CN(C)c1ccc(SC#N)cc1`, the Potency result in experiment [6], in experiment [5] and in [7] was “inactive” each time. Further, in experiment [4], the Potency is 27.3 µM (active).

For `COc1cccc2c1C(=O)c1c(O)c3c(c(O)c1C2=O)C[C@@](O)(C(=O)CO)C[C@@H]3O[C@H]1C[C@H](N)[C@H](O[C@@H]2CCCCO2)[C@H](C)O1`, the Potency in experiment [6] was 9.44 µM (active); in experiment [2], 7.5 µM (active); in [3], 8.41 µM (active); in [4], 0.944 µM (active); in experiment [9], 0.422 µM (active). Also, the Potency entry in experiment [5], in [8] and in experiment [10] was “inactive” in each case.

As for `Oc1ccc2cc(SSc3ccc4cc(O)ccc4c3)ccc2c1`, the Potency in [6] is 61.1 µM (active); in experiment [8], 48.6 µM (active) and 43.3 µM (active). The Potency entry in experiment [2], in [3], in experiment [4], in [9] and in experiment [10] was “inactive” in each case.

On to `CCCCCCCCOc1ccccc1C(=O)Nc1ccc(C(=O)OCC[N+](C)(CC)CC)cc1`, for which the Potency entry in experiment [1], in experiment [2], in [3], in [4], in experiment [5] and in [7] was “inactive” each time.

Turning to `CC(C)(C)c1ccc(C(=O)CCCN2CCC(OC(c3ccccc3)c3ccccc3)CC2)cc1`, the Potency in experiment [6] is 23.7 µM (active); in experiment [3], 29.8 µM (active); in [7], 29.8 µM (active); in [10], 11.9 µM (active). Also, the Potency entry in experiment [5] was “inactive”.

For the compound `O=c1cccccc1O`, the Potency result in [1], in experiment [2], in [3], in [4], in [5] and in experiment [7] was “inactive” in each case. Besides, the Potency result in experiment [10] was “inactive”.

Turning to `O=C1c2ccccc2Cc2ccccc21`, the Potency result in experiment [1], in experiment [2], in [3], in experiment [4], in [7] and in [8] was “inactive” throughout. Also, the Potency entry in [10] is “inactive”. Further, the Potency in experiment [5] was 21.8 µM (active).

Regarding `Cc1onc(-c2c(Cl)cccc2Cl)c1C(=O)N[C@@H]1C(=O)N2[C@@H]1SC(C)(C)[C@@H]2C(=O)O`, the Potency entry in experiment [6], in experiment [2], in experiment [3], in experiment [4], in [5] and in experiment [7] was “inactive” throughout. Besides, the Potency entry in experiment [8], in [9] and in [10] was “inactive” in each case.

Consider `CCCCCCCCCCCCCCCCCC[N+](C)(C)Cc1ccccc1`, for which the Potency in experiment [6] is 49 µM (active); in [2], 55 µM (active); in experiment [3], 55 µM (active); in [4], 49 µM (active); in experiment [7], 55 µM (active); in experiment [8], 30.9 µM (active). Moreover, the Potency in experiment [10] was 55 µM (active). Moreover, the Potency entry in [5] and in [9] was “inactive” each time.

Regarding `O=C(c1ccc(F)cc1)C1CCN(CCn2c(=O)[nH]c3ccccc3c2=O)CC1`, the Potency result in experiment [1], in experiment [2], in experiment [3], in experiment [4], in experiment [5] and in experiment [7] was “inactive” throughout. For the same compound, the Potency result in experiment [8], in experiment [9] and in experiment [10] was “inactive” throughout.

On to `CCCCC(CC)COP(=O)(O)OCC(CC)CCCC` (stereo not drawn), for which the Potency in experiment [6] was 48.6 µM (active); in [8], 27.4 µM (active) and 21.7 µM (active). For the same compound, the Potency entry in experiment [2], in experiment [3], in experiment [4], in [5], in [7] and in [9] was “inactive” throughout.

`CCCCCCCCn1sc(Cl)c(Cl)c1=O`: the Potency in experiment [1] is 3.56 µM (active); in experiment [2], 30.6 µM (active); in experiment [3], 30.6 µM (active); in experiment [4] it was 27.3 µM (active). The Potency entry in experiment [5] and in [10] was “inactive” in each case.

Regarding `Oc1ccc2c(c1)-c1ccccc1C2`, the Potency entry in experiment [6], in [3], in experiment [4], in experiment [7], in experiment [8] and in [9] was “inactive” in each case. For the same compound, the Potency result in experiment [10] is “inactive”. Moreover, the Potency in experiment [5] was 54.5 µM (active).

For `O=[N+]([O-])c1cc([N+](=O)[O-])c2ccc(S(=O)(=O)O)cc2c1O`, the results for the Potency in [6], in experiment [3] and in [7] were 12.1 µM (active), 24.2 µM (active) and 24.2 µM (active), respectively.

As to `O=[N+]([O-])c1cc(Cl)c(Cl)c(Cl)c1Cl`, the Potency result in experiment [1], in experiment [2], in experiment [3], in [4], in experiment [5] and in [9] was “inactive” in each case. For the same compound, in experiment [10], the Potency result was “inactive”.

Take `CCc1cc(Cc2cc(CC)c(N)c(CC)c2)cc(CC)c1N`: the Potency result in experiment [1], in experiment [2], in experiment [3], in experiment [4] and in experiment [9] was “inactive” in each case. Besides, the values for the Potency in [5] and in [8] were 4.86 µM (active) and 21.7 µM (active), respectively.

Consider `NC(=O)NS(=O)(=O)c1ccc(N)cc1`, for which the Potency entry in experiment [1], in experiment [2], in [3], in [4], in [5] and in experiment [7] was “inactive” in each case. Besides, the Potency result in experiment [10] is “inactive”.

For `O=C(c1ccc(O)cc1O)c1ccc(O)cc1O`, in [1], the Potency was 40 µM (active) and 44.8 µM (active). Further, the Potency result in experiment [2], in experiment [3], in experiment [4], in [5], in experiment [7] and in [10] was “inactive” throughout.

Turning to `CCCCCCCCCCn1cc[n+](CCCCCCCCCC)c1C`, the Potency in experiment [6] was 27.3 µM (active); in [3] it was 54.5 µM (active); in experiment [4] it was 30.7 µM (active); in experiment [7], 27.3 µM (active); in experiment [8], 27.3 µM (active). The Potency entry in experiment [5] and in [9] was “inactive” each time.

With `N#CSc1ccc(N)c([N+](=O)[O-])c1`, the Potency in [6] is 54.8 µM (active); in [3], 43.5 µM (active); in [4] it was 48.9 µM (active); in experiment [7], 54.8 µM (active); in [8], 30.8 µM (active). The Potency entry in experiment [5] and in experiment [9] was “inactive” throughout.

On to `Cc1oc(-c2ccccc2)nc1CCC(=O)c1ccc(CC2SC(=O)NC2=O)cc1` (stereo not drawn), for which the Potency entry in experiment [1], in [2], in [3], in experiment [4], in experiment [5] and in experiment [7] was “inactive” each time. For the same compound, the Potency result in experiment [8], in experiment [9] and in experiment [10] was “inactive” throughout.

Values taken from PubChem BioAssay (Tox21).
